The list is not random: actives were taken first. Their share in the collection is about 20%.
CHX counter: counter-screen hit for Shiga toxin inhibitors, cycloheximide; cell reporter, cycloheximide protein synthesis inhibition counterscreen; max response, %; 300,000 compounds, 12% hits; AID 2314; in the data active = max response mostly above about 13%, no sharp cut-off; inactive = mostly below about 14%; also: read at 38.3 µM for the half of the compounds with a filed dose; 0% is about no effect
Shiga inhibitor: inhibitors of Shiga toxin in Vero cells; Vero cells, Shiga toxin protein synthesis inhibition reporter; inhibition, % at 38.7 µM; 290,000 compounds, 9.2% hits; AID 2315; in the data active = inhibition mostly above about 28%, no sharp cut-off; inactive = mostly below about 43%; also: 0% is about no effect
Pf growth 96h: P. falciparum growth inhibition at 96 hour, primary screen for plastid delayed-death inhibitors; P. falciparum luciferase reporter growth, 96 h; Potency, µM (titrated, usually from 28.7 µM), for the others: at the highest dose activity change, negative = inhibition, hits mostly inhibitors; 320,000 compounds, 6.9% hits; AID 504834; also: potency is read from the fitted curve at half-maximal effect; % is scaled to controls: 0 for no effect and ±100 for the full control effect
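P. falciparum expressing integrated firefly luciferase grown in erythrocytes (2% hematocrit, 0.05% parasitemia final) with compounds for 96 hours at 37 C, 5% CO2. Growth inhibition read as loss of luminescence after adding luciferase detection reagent.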
Pf growth 48h: inhibits P. falciparum growth in the first generation, 48 h; Potency, µM (top dose mostly 28.7 µM), without a hit: at the top dose activity change, negative = inhibition, usual class: inhibitors; AID 504832; P. falciparum luciferase growth in erythrocytes, 48 h; 310,000 compounds, 5.9% hits; also: potency is read from the fitted curve at half-maximal effect; % is scaled to controls: 0 for no effect and ±100 for the full control effect
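Luminescence readout; reporter = integrated firefly luciferase in P. falciparum. RBC culture at 2% hematocrit, 0.1% parasitemia final, 37 C/5% CO2; decreased signal taken as growth inhibition.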
HCMV inh: human cytomegalovirus inhibition; HFF cells, HCMV-luciferase reporter, 72 h; active compounds read low; AID 1259415; 410,000 compounds, 4.5% hits; activity change, negative = inhibition, % at 57.5 µM; in the data active = activity change below about -60%; inconclusive = no clear call, values can overlap the other calls; inactive = above about -39%; also: % is scaled to controls: 0 for no effect and ±100 for the full control effect
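Human foreskin fibroblasts infected with luciferase-reporter HCMV at MOI 1 PFU/cell, compounds at two doses. Luciferase measured 72 h post infection; normalized to buffer-only basal and Salinomycin (10uM) controls.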
Starred values were filed as active, the others as inactive; ? = inconclusive; . = not tested or not shown. Unless noted, calls follow the shape of the dose curve; as a rule, active = well fitted inhibition curve with a large enough effect; inconclusive = small, poorly fitted or top-dose-only effect, or another doubt; inactive = no such curve, though single readings can be large or run the other way.

SMILES | CHX counter | Shiga inhibitor | Pf growth 96h | Pf growth 48h | HCMV inh
COc1c(O)cc2c(c1O)C(=O)CC(c1ccccc1)O2 (stereo not given) | 44* | 71* | ? | 65% | .
O=C(Nc1ccc(Cl)cn1)C1CCN(S(=O)(=O)c2cccs2)CC1 | 8 | 6 | 7% | -4% | -72*
c1ccc(OC2CCCCC2N2CCOCC2)cc1 (stereo not given) | . | . | . | . | -34
C/C(=N\OC(=O)c1cccc(Cl)c1)c1sc(C)nc1C | -2 | 25 | 46% | . | -22
CC(=O)N1CCN(c2ccnc3cc(Cl)ccc23)CC1 | -1 | -6 | 12µM* | ? | ?
CC(=O)c1cnc(Nc2ccc(C)cc2)s1 | 30* | 45* | 59% | 49% | 29
O=[N+]([O-])c1ccc(N2CCN(c3ccccc3)CC2)nc1 | 4 | 11 | 85% | 14% | -17
COc1ccc(S(=O)(=O)Nc2ccccc2C(N)=O)cc1OC | 3 | -16 | 380% | -1% | ?
Cc1nc2c(c(C)nn2-c2ccccc2)c(C)c1CCC(=O)Nc1ccc(CN2CCCC2)cc1 | 1 | -7 | 2.1µM* | ? | -64*
CCC(Sc1nnnn1C)C(=O)Nc1ccc(C(C)=O)cc1 (stereo not given) | 23* | 115* | . | 0% | 57
COCCN(C(=O)COC(=O)Cc1cccc(OC)c1)c1c(N)n(CC(C)C)c(=O)[nH]c1=O | . | . | 32% | 50% | -12
Cc1c(C)c2cc3c(c(C)c2oc1=O)OCN(CCc1ccccc1)C3 | . | . | . | . | 15
CCOc1cc(/C=N/NC(=O)CN2CCOCC2)ccc1OCc1ccc(Cl)cc1 | 1 | -5 | 13µM* | ? | 2
Cc1ccc(O)c(NC(=O)C2CC(c3cccc(Br)c3)=NO2)c1 (stereo not given) | 4 | 4 | ? | ? | -32
CN(C)CCCCOc1ccc(F)cc1 | -4 | -12 | 12µM* | -19% | -7
COc1cccc(N2CCN(C(=O)C3CCN(S(=O)(=O)c4ccc5c(c4)oc(=O)n5C)CC3)CC2)c1 | 6 | -12 | 24% | ? | -34
COc1ccc(Oc2nc3c(c(=O)n(C)c(=O)n3C)n2Cc2ccccc2Cl)cc1 | . | . | . | . | -1
O=C(NCc1ccco1)C(c1ccccc1)N(CC1CCCO1)C(=O)Cn1nnc2ccccc21 (stereo not given) | -1 | -23 | 0% | ? | 1
O=C(Nc1ccccc1)O/N=C/c1ccc(F)cc1 | 27* | 54* | 34% | 138% | 54
CCOC(=O)Cn1c(=O)oc2cc(S(=O)(=O)N3CCn4c3nc3ccccc34)ccc21 | -2 | 7 | 15µM* | -11% | 14
COc1ccc2cc(C(=O)C3CCCN(C(=O)CCc4cnn(C)c4)C3)ccc2c1 (stereo not given) | 27* | 43* | ? | 11% | -20
CC(C)(C)OC(=O)NCCCCCc1nnc(SCC(=O)Nc2cccc(Cl)c2)o1 | 7 | 49 | ? | -25% | 4
Cn1c(NC(=O)C[n+]2cc(-c3ccc(Cl)cc3)n3c2CCC3)cc(=O)n(C)c1=O | -3 | -14 | 0.33µM* | 4.1µM* | -77*
CCCS(=O)(=O)N1CCC(C(=O)NCCCOC(C)C)CC1 | 4 | -21 | 9.3µM* | 3% | 38
Cc1cccc(NC(=O)c2ccc([N+](=O)[O-])s2)n1 | 61* | 61* | 8.3µM* | ? | -78*
SMILES | CHX counter | Shiga inhibitor | Pf growth 96h | Pf growth 48h | HCMV inh
Cn1ccsc1=NC(=O)c1ccc([N+](=O)[O-])o1 | -4 | -19 | ? | -15% | -91*
CC(C)OC(=O)Cn1c(=O)oc2ccccc21 | -2 | -1 | 2.3µM* | . | .
O=C(Nc1nnc(CCN2CCCCC2)s1)c1ccc(Br)cc1 | 7 | 11 | -21% | 15% | 35
O=C1CCC(C(=O)N(CCO)Cc2ccccc2)CN1CC1CCCCC1 (stereo not given) | -1 | -5 | ? | ? | 22
CC(NC(=O)C1CCN(S(=O)(=O)c2cccc3nonc23)CC1)c1ccccc1 (stereo not given) | -6 | -4 | 6% | 3% | -88*
COc1ccccc1CCC(=O)Nc1cccc(S(=O)(=O)N2CCCCCC2)c1 | . | . | -29% | ? | 9
COC(=O)Cn1c(=NC(=O)c2nc3ccccc3s2)sc2cc(S(N)(=O)=O)ccc21 | 2 | 23 | 26% | 18% | -89*
CCOc1cc(/C=N/NC(=O)c2ccccc2OCc2ccc(F)cc2)ccc1O | . | . | ? | 8.3µM* | -82*
CCC1(C)NC(=O)N(CC(=O)NCC(=O)Nc2c(C)cc(C)cc2C)C1=O (stereo not given) | . | . | -8% | -24% | 54
O=C(Nc1ccc(Br)c(Cl)c1)c1ccco1 | 41* | 76* | -9% | -6% | 52
Cc1ccc(S(=O)(=O)N2CCC(NC(=O)c3ccccc3)CC2)cc1 | 6 | 7 | -17% | 27% | 38
COCCN(CCOC)C(=O)c1cc2sc3ccccc3c2s1 | 12 | 68 | ? | ? | -33
O=S(=O)(c1ccc(Cl)cc1)c1nnn2c1nc(NCc1cccs1)c1sccc12 | . | . | . | . | 20
COC(=O)c1ccccc1NC(=S)NC(=O)C1CC1 | 5 | -15 | 1% | . | 53
C/C(=N/NC(=O)Cc1cccs1)c1ccco1 | 22* | 27* | 33% | 48% | -27
COc1cc(/C=N/NC(=O)CCN2CCN(C(c3ccccc3)c3ccccc3)CC2)ccc1O | 1 | 4 | 12µM* | ? | 2
O=C(Cc1ccc(NC(=O)C2CCN(C(=O)C3CCC3)CC2)cc1)Nc1cccc(C(=O)N2CCCC2)c1 | . | . | . | . | 0
COc1ccc(C[C@H]2CN3C(=NC[C@H]3C)N2CCNC(=O)c2ccc(C)c(Br)c2)cc1 | 0 | -12 | 3.7µM* | -6% | -18
O=C(Nc1ccccc1C(=O)N1CCCCCC1)c1ccccc1 | 1 | -6 | -16% | -11% | -64*
COc1cc2c(cc1NC(=O)c1ccc3c(c1)OCO3)oc1ccccc12 | 41* | 92* | 31% | 100% | 1
Cc1ccc(Oc2ccc(Cl)cc2N)cc1 | 38* | 100* | 17% | 52% | -36
CCOc1ncnc2c1sc1nc3c(cc12)COC(C)(C)C3 | . | . | . | . | 60
C#CCNC(=O)C[C@@H]1C[C@@]2(C(=O)OC)CCCCC=C2N(Cc2ccc(Cl)cc2Cl)C1=O | . | . | . | . | -16
CCOc1ccccc1OCCCC(=O)N1CCN(S(=O)(=O)c2ccc(C)cc2C)CC1 | . | . | 10µM* | ? | -10
Cc1ccc(OCc2cc(C(=O)NCCc3cccnc3)no2)cc1C | 36* | 51* | 47% | 4% | 61
COCCNC(=O)CSc1nc(N)c(NC(=O)c2ccccc2F)c(=O)[nH]1 | -2 | -14 | 34% | 11% | 18
COC(=O)c1ccc(OCC(=O)c2ccccc2)cc1 | 46* | 67* | 153% | . | 113
Cc1ccc(NC(=S)NC(=O)C2CC2)c(C)c1 | 34* | 64* | -28% | 26% | 56
Cc1nn(CCC#N)c(NC(=O)c2ccc(Cl)cc2)c1P(=O)(Nc1ccc([N+](=O)[O-])cc1)N1CCOCC1 (stereo not given) | -3 | -23 | . | -13% | 32
COc1ccc(OC)c(/C=N/NC(=S)NCCc2ccccc2)c1 | -3 | 21 | ? | -10% | ?
